Results published in PubChem BioAssay AID588492 (Sanford-Burnham Center for Chemical Genomics, 2011).
Hit rate of the full screen: of about 360,000 compounds, about 2,300 (0.64%) were called active.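 The calls were made as follows: active = compounds giving at least 50% protection of heart cells from peroxide-induced death in the single-dose screen, raw or plate-pattern-corrected value; inactive = the rest.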 What follows is part of a selection rich in actives, with near analogues and random picks from the rest.

Test: H9c2 cardiomyocyte survival under peroxide injury – uHTS, H9c2 cells, ATPLite luminescence, primary screen (AID 588492);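 also: 0% = DMSO wells with peroxide and 100% = DMSO wells without peroxide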
Conditions: H9c2 cardiomyocytes, 2 h, at 20 µM, stronger effect = higher value

**Q.** For Cc1ccc(S(=O)(=O)NCC2CCC(C(=O)N3CCOCC3)CC2)cc1 (configuration not stated), which protection from H2O2 cell death is on record?
**A.** The protection from H2O2 cell death was 3.4% (inactive).

**Q.** With N#Cc1ccc(C(c2ccc(C#N)cc2)n2cncn2)cc1 as the compound, how does the protection from H2O2 cell death read?
**A.** Its protection from H2O2 cell death is 2.5% (inactive).

**Q.** With CCOC(=O)c1[nH]cnc1C(=O)NC1CCCCC1 as the compound, how does the protection from H2O2 cell death read?
**A.** Its protection from H2O2 cell death is 5.2% (inactive).

**Q.** For Oc1c(C(c2ccccn2)N2CCOCC2)ccc2cccnc12 (configuration not stated), which protection from H2O2 cell death is on record?
**A.** The protection from H2O2 cell death was 64.9% (active).

**Q.** Which protection from H2O2 cell death does the source give for O=C(CCCCO)c1ccc(O)c(Cl)c1 here?
**A.** The protection from H2O2 cell death was 15.5% (inactive).

**Q.** Which protection from H2O2 cell death does the source give for COc1cccc(Cn2cnc3c([N+](=O)[O-])c(C)c(C)cc32)c1 here?
**A.** The protection from H2O2 cell death was 1.8% (inactive).

**Q.** Which protection from H2O2 cell death does the source give for O=C(NCCc1ccccc1)/C(=C\c1ccc([N+](=O)[O-])cc1)NC(=O)c1ccccc1 here?
**A.** The protection from H2O2 cell death was 16.6% (inactive).

**Q.** For C[C@H](NC(=O)c1nc[nH]c1C(=O)NCC(=O)OC(C)(C)C)C(=O)OCc1ccccc1, which protection from H2O2 cell death is on record?
**A.** The protection from H2O2 cell death was 41.9% (inactive).

**Q.** For CC1(C)OC(=O)C2=C(CC(c3ccccc3)OC2CCc2ccccc2)O1 (configuration not stated), which protection from H2O2 cell death is on record?
**A.** The protection from H2O2 cell death was -19.2% (inactive).

**Q.** With O=C(NCCN1C(=O)C2C3C=CC(C3)C2C1=O)Nc1ccccn1 (configuration not stated) as the compound, how does the protection from H2O2 cell death read?
**A.** The protection from H2O2 cell death was -2.9% (inactive).

**Q.** For Cc1ccc(S(=O)(=O)Oc2ccc(/C=N/NC(=O)c3ccncc3)cc2)cc1, which protection from H2O2 cell death is on record?
**A.** The protection from H2O2 cell death was 2.7% (inactive).

**Q.** Which protection from H2O2 cell death does the source give for CN1CCNC(=O)C1CC(=O)N1CC=C(c2ccc(F)cc2)CC1 (configuration not stated) here?
**A.** Its protection from H2O2 cell death is -0.1% (inactive).

**Q.** With CN(Cc1ccccc1F)c1cc2c(c3c1ccn3C)C1CCC2O1 (configuration not stated) as the compound, how does the protection from H2O2 cell death read?
**A.** The protection from H2O2 cell death was -4.4% (inactive).

**Q.** Which protection from H2O2 cell death does the source give for COc1ccc(-c2nc3n(c2Br)CCC3)cc1 here?
**A.** Its protection from H2O2 cell death is -13.5% (inactive).

**Q.** With CC1(C(=O)NCC2CCOCC2)Cc2c(-c3cccc(C(N)=O)c3)ccnc2O1 (configuration not stated) as the compound, how does the protection from H2O2 cell death read?
**A.** The protection from H2O2 cell death was 9.5% (inactive).

**Q.** For O=C(NN=Cc1ccccc1O)C(=O)NN=Cc1ccccc1O, which protection from H2O2 cell death is on record?
**A.** The protection from H2O2 cell death was 53.6% (active).

**Q.** Which protection from H2O2 cell death does the source give for Cc1nc(N2CCN(c3ccccn3)CC2)c2c(C)c(C(=O)Nc3ccc(F)cc3)sc2n1 here?
**A.** Its protection from H2O2 cell death is 71.4% (active).

**Q.** Which protection from H2O2 cell death does the source give for COc1ccc(S(=O)(=O)N2CCCCCC2)cc1NC(=O)Cc1ccc(OC)c(OC)c1 here?
**A.** The protection from H2O2 cell death was 4% (inactive).

**Q.** For CC(NC(=O)c1ccco1)C(=O)Nc1nc(-c2ccccn2)cs1 (configuration not stated), which protection from H2O2 cell death is on record?
**A.** Its protection from H2O2 cell death is 10.4% (inactive).

**Q.** With COC(=O)c1ccc(C(NC(=O)OCc2ccccc2)/C(C)=C/[C@@H](C)C(=O)NCc2ccc(OC)c(OC)c2)cc1 (some centres not stated) as the compound, how does the protection from H2O2 cell death read?
**A.** The protection from H2O2 cell death was 52% (active).

**Q.** Which protection from H2O2 cell death does the source give for CCNC(=O)C1(C)CCCN(Cc2noc(-c3ccccc3OC)n2)C1 (configuration not stated) here?
**A.** Its protection from H2O2 cell death is -1.9% (inactive).

**Q.** For COc1ccc(CNC(=O)/C(C#N)=C/c2cccc(OC)c2OC)cc1, which protection from H2O2 cell death is on record?
**A.** The protection from H2O2 cell death was 1.5% (inactive).

**Q.** With Cc1ccc(S(=O)(=O)N2CCC(C(=O)N[C@@H](C)C(=O)NCCc3ccccc3)CC2)cc1 as the compound, how does the protection from H2O2 cell death read?
**A.** Its protection from H2O2 cell death is 2% (inactive).

**Q.** With CCOC(=O)CSc1nc(N2CCOCC2)c2c(c1C#N)CC(C(C)C)OC2 (configuration not stated) as the compound, how does the protection from H2O2 cell death read?
**A.** The protection from H2O2 cell death was -4% (inactive).

**Q.** Which protection from H2O2 cell death does the source give for CCc1cccc(CC)c1N1C(=O)CC(Sc2ccccc2N)C1=O (configuration not stated) here?
**A.** Its protection from H2O2 cell death is -0.9% (inactive).

**Q.** Which protection from H2O2 cell death does the source give for COc1ccc(C(=O)Nc2ccc(C(=O)NCC3CCCO3)cc2)c(OC)c1OC (configuration not stated) here?
**A.** Its protection from H2O2 cell death is 10.2% (inactive).

**Q.** Which protection from H2O2 cell death does the source give for CC(C)(C)C(=O)Nc1cccc(-c2ccc[nH]2)n1 here?
**A.** The protection from H2O2 cell death was 5.3% (inactive).

**Q.** Which protection from H2O2 cell death does the source give for Cc1cc(C)n(C(=O)c2ccc(C)c(S(=O)(=O)N3CCOCC3)c2)n1 here?
**A.** The protection from H2O2 cell death was 15.2% (inactive).

**Q.** Which protection from H2O2 cell death does the source give for Cc1c(Cl)c([N+](=O)[O-])nn1CCCC(=O)NC(C)c1ccccc1 (configuration not stated) here?
**A.** Its protection from H2O2 cell death is 5.3% (inactive).

**Q.** With Cc1ccccc1NC(=O)COc1cccc2c1CCNC2=O as the compound, how does the protection from H2O2 cell death read?
**A.** The protection from H2O2 cell death was 70.7% (active).

**Q.** Which protection from H2O2 cell death does the source give for CC(C)C(=O)N1CCN(c2nc(-c3ccccc3)c3c(c2C#N)CC(C)(C)OC3)CC1 here?
**A.** The protection from H2O2 cell death was 15.1% (inactive).

**Q.** With C[C@@H]1C(c2ccc(F)cc2)=NN(c2ccc(Br)cc2)[C@H]1C(=O)N1CCOC1=O as the compound, how does the protection from H2O2 cell death read?
**A.** Its protection from H2O2 cell death is -1.3% (inactive).

**Q.** Which protection from H2O2 cell death does the source give for O=C(CSCc1c(Cl)cccc1Cl)NN1C(=O)c2ccccc2C1=O here?
**A.** Its protection from H2O2 cell death is 5.5% (inactive).

**Q.** For Cc1nc(S(=O)(=O)c2ccc(Br)cc2)nc2c1CCC2, which protection from H2O2 cell death is on record?
**A.** The protection from H2O2 cell death was -2.2% (inactive).

**Q.** With C[C@@H]1Cn2cnc(C(=O)Nc3ccc(CNC(=O)OC(C)(C)C)cc3)c2C(=O)N1 as the compound, how does the protection from H2O2 cell death read?
**A.** The protection from H2O2 cell death was -12.9% (inactive).

**Q.** For CC1CCN(C(=O)CN(c2ccc(Oc3ccccc3)cc2)S(C)(=O)=O)CC1, which protection from H2O2 cell death is on record?
**A.** Its protection from H2O2 cell death is -13.4% (inactive).

**Q.** With CCn1c(/C=N/NC(=O)c2ccc(OC)cc2)nc2ccccc21 as the compound, how does the protection from H2O2 cell death read?
**A.** The protection from H2O2 cell death was 50.7% (active).

**Q.** Which protection from H2O2 cell death does the source give for COc1ccc(OC)c(C(O)c2ncc(-c3cccc(C(F)(F)F)c3)[nH]2)c1 (configuration not stated) here?
**A.** Its protection from H2O2 cell death is -12.4% (inactive).

**Q.** Which protection from H2O2 cell death does the source give for CC(=NNC(=S)N1CCCCCC1)c1ccccn1 here?
**A.** Its protection from H2O2 cell death is -14.3% (inactive).

**Q.** With O=C(NCC(=O)N(Cc1cccs1)C(C(=O)NC1CCCCC1)c1ccco1)c1cccs1 (configuration not stated) as the compound, how does the protection from H2O2 cell death read?
**A.** Its protection from H2O2 cell death is 68.2% (active).

**Q.** Which protection from H2O2 cell death does the source give for Cc1ccc(NC(=O)C(C)OC(=O)Cc2c[nH]c3ccccc23)cc1S(=O)(=O)N1CCOCC1 (configuration not stated) here?
**A.** Its protection from H2O2 cell death is -2.5% (inactive).

**Q.** For C[C@@H]1CN([C@H](C)CO)S(=O)(=O)c2ccc(C#C[C@@H](C)O)cc2O[C@@H]1CN(C)Cc1ccc(-c2ccccc2)cc1, which protection from H2O2 cell death is on record?
**A.** Its protection from H2O2 cell death is -5.2% (inactive).

**Q.** With CN(C)S(=O)(=O)c1ccc(NC(=O)COC(=O)c2n[nH]c3ccccc23)cc1 as the compound, how does the protection from H2O2 cell death read?
**A.** Its protection from H2O2 cell death is -11.7% (inactive).

**Q.** Which protection from H2O2 cell death does the source give for COc1ccccc1C(=O)C(O)c1ccccc1OC (configuration not stated) here?
**A.** Its protection from H2O2 cell death is 1.8% (inactive).

**Q.** Which protection from H2O2 cell death does the source give for Cc1ccc(/C=N/NC(=O)CSc2nc3ccccc3o2)cc1 here?
**A.** Its protection from H2O2 cell death is -4.4% (inactive).

**Q.** With COc1ccc([C@H]2N[C@]3(CCCN(CC4CCCCC4)C3=O)[C@H]3C(=O)N(C)C(=O)[C@@H]23)cc1 as the compound, how does the protection from H2O2 cell death read?
**A.** The protection from H2O2 cell death was 5.5% (inactive).

**Q.** For Cc1c(C)n2c(SCC(=O)NC3CCCC3)nnc2[nH]c1=O, which protection from H2O2 cell death is on record?
**A.** The protection from H2O2 cell death was 1.3% (inactive).

**Q.** For Cc1c(C(=O)Nc2cccc(S(=O)(=O)N3CCOCC3)c2)oc2ccccc12, which protection from H2O2 cell death is on record?
**A.** The protection from H2O2 cell death was 4.3% (inactive).

**Q.** For COc1ccc2c(c1)C(NS(=O)(=O)OCC(Cl)(Cl)Cl)CCC2 (configuration not stated), which protection from H2O2 cell death is on record?
**A.** The protection from H2O2 cell death was -4.5% (inactive).

**Q.** With Cn1c2c(c(=O)n(C)c1=O)C(c1cccc([N+](=O)[O-])c1)Nc1ccccc1O2 (configuration not stated) as the compound, how does the protection from H2O2 cell death read?
**A.** The protection from H2O2 cell death was 61.2% (active).

**Q.** For COc1cccc(CNc2nc3cc(-c4csc5ccccc45)sc3c(=O)n2C)c1, which protection from H2O2 cell death is on record?
**A.** The protection from H2O2 cell death was -3.9% (inactive).

**Q.** Which protection from H2O2 cell death does the source give for O=C(N/N=C/c1sc(N2CCCCC2)nc1-c1cccs1)c1cccnc1 here?
**A.** The protection from H2O2 cell death was 56.3% (active).

**Q.** For CC1(C)Cc2c(C#N)c(SCc3nc4ccccc4[nH]3)nc(N3CCOCC3)c2CO1, which protection from H2O2 cell death is on record?
**A.** Its protection from H2O2 cell death is 50.1% (active).

**Q.** Which protection from H2O2 cell death does the source give for COc1ccc(N(CC(=O)N/N=C/c2cccs2)S(=O)(=O)c2ccc(OC)c(OC)c2)cc1 here?
**A.** The protection from H2O2 cell death was 52.7% (active).

**Q.** Which protection from H2O2 cell death does the source give for CCSc1nc(-c2ccc(OC)cc2)cc(-c2ccc(OC)cc2)c1C#N here?
**A.** Its protection from H2O2 cell death is -1% (inactive).

**Q.** With O=C(CN1C(=O)C2C3C=CC(C3)C2C1=O)Nc1nc(-c2ccccn2)cs1 (configuration not stated) as the compound, how does the protection from H2O2 cell death read?
**A.** The protection from H2O2 cell death was 51.3% (active).

**Q.** For COc1ccc(NC(=O)CN(C)C(=O)c2cc(C)oc2C)cc1, which protection from H2O2 cell death is on record?
**A.** The protection from H2O2 cell death was -3.2% (inactive).
